Only some compounds are listed: those with a hit (about 4% of all), similar ones and a draw of the others.
Measles CPE = protection of cells from measles virus | Measles virus-infected cells, CPE protection, absorbance | protection (pct of control), % at 4 µM | 1.5% of 140,000 active | AID 841; in the data active = protection mostly above about 24%, no sharp cut-off; inactive = mostly below about 26%
Cl transport mod = modulates chloride dependent transport by human KCC2; Q9H2X9; KCC2 cells, thallium flux FluoZin-2 fluorescence; B-score of Tl+ flux slope (higher = more flux/activation; lower = inhibition) at 10 µM; 2.2% of 190,000 active;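 active = thallium flux slope and its plate-corrected score both differing from the plate sample mean at a set confidence after two filtering rounds, in either direction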;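 note: slope of fluorescence scaled to starting intensity during 10 to 20 s after thallium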
Arbovirus inh = blocks arbovirus infection; inhibition, % at 10 µM; 0.37% of 200,000 active; arbovirus infection cell-based antiviral screen; in the data active = inhibition above about 30%
HSV augment = HSV replication enhancement | HSV replication augmentation in cells, fold increase | 0.005% of 220,000 active | maximum fold increase; in the data active = maximum fold increase above about 1.5; inconclusive = no clear call, values can overlap the other calls; tested in PC3 cells
ROMK mod = human ROMK K+ channel modulation, primary screen | P48048 | B-score at 10 µM | AID 1918 | Tet-inducible ROMK, thallium flux fluorescence; actives lie on both sides | 2% of 130,000 active;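 active = signal ratio slope over the read window, or its plate-corrected B-score, at least 3 SD from the plate mean, either direction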;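 note: B-score of the F/F0 ratio slope over 7 to 12 s after thallium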
Target sequence (P48048 whole entry, looked up): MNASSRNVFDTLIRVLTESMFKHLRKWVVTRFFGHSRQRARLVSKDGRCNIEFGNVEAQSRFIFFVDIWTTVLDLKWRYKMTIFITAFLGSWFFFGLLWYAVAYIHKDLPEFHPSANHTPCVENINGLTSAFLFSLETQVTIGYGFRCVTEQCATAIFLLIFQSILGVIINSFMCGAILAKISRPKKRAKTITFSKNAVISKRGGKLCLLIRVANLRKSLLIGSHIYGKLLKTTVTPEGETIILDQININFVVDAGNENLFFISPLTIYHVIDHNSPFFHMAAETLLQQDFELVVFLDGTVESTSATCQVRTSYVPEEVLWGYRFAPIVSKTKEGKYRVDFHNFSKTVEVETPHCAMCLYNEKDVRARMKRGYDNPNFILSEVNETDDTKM
KCC2 secondary = KCC2 (human) modulation, secondary assay. shares compounds with Cl transport mod. HEK293-KCC2, thallium flux, FluoZin2 fluorescence; stronger effect = higher value. normalised thallium flux (F/F0 slope) at 10 µM. 15% of 3,700 active. AID 1713;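 active = thallium flux slope above the same plate's solvent-only control mean plus 3 SD; inconclusive = the two replicate wells disagree; inactive = no significant difference from solvent-only control wells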
KCC2 bumet counter = bumetanide-insensitive thallium flux in KCC2 cells with ouabain, counter-screen; shares compounds with Cl transport mod; normalized thallium flux at 10 µM; HEK293-KCC2 + bumetanide/ouabain, thallium flux FluoZin2; stronger effect = higher value; 49% of 3,700 active;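 active = thallium entry rate above the same plate's blocked-transporter control wells by more than 3 SD; inconclusive = the two repeat wells disagree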;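 note: raw slope of fluorescence over initial fluorescence between 10 and 20 s after thallium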
KCC2 secondary2 = confirmation of human KCC2 transport modulators. shares compounds with Cl transport mod. HEK293-KCC2, thallium flux FluoZin2 fluorescence; actives lie on both sides; F/F0 rise rate, 10–20 s post-thallium. normalized thallium flux at 10 µM. 23% of 3,700 active;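 active = thallium flux slope more than 3 SD above or below the plate's solvent-only control mean, mostly below; inconclusive = the two repeat wells disagreed; inactive = no significant shift from solvent-only controls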
HEK293 Tl flux = parental HEK flux effect, counter-screen; shares compounds with Cl transport mod; HEK293 parental cells, thallium flux FluoZin2, ouabain; baseline-ratio fluorescence slope, 10–20 s after thallium; thallium flux rate (normalised fluorescence) at 10 µM; 46% of 3,700 active;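 active = thallium flux rate significantly above the same plate's solvent-only control wells, beyond their mean plus 3 SD; inconclusive = the two replicate wells gave conflicting results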
KCC2 retest ouab = confirmation of human KCC2 modulators with ouabain. shares compounds with Cl transport mod. HEK293-KCC2, thallium flux FluoZin2 fluorescence; bidirectional: low = inhibitor, high = activator. raw Tl+ flux slope (below DMSO = inhibition, above = activation) at 10 µM. 48% of 3,700 active. AID 1717;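 active = thallium flux slope beyond 3 SD from same-plate DMSO control mean in most replicates, usually higher, sometimes lower; inconclusive = repeat tests gave conflicting results; inactive = no significant difference from controls in most replicates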;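 note: slope of initial-normalized fluorescence between seconds 10 and 20 after thallium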
HEK293 Tl flux2 = acts in parental HEK cells, second KCC2 counter-screen | shares compounds with Cl transport mod | HEK293 parental, thallium flux FluoZin-2 fluorescence slope | thallium flux slope at 10 µM | 33% of 3,700 active | AID 1718;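 active = thallium flux slope above the same plate's solvent-control mean plus 3 SD in both duplicate wells; inconclusive = duplicate wells that disagreed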;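 note: run without ouabain in cells lacking the KCC2 cotransporter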
Large screens that a line does not name were inactive (follow-up assays come after a bar, where shown).

COc1ccc(C(=O)NC2=Nc3ccccc3N=C(C)C2c2ccccc2)cc1 (centres undefined)	none (no result: Measles CPE, Arbovirus inh, ROMK mod)
CC1CCN(C(=O)CSc2ccc(-c3ccccc3)nn2)CC1	Cl transport mod -3.2 (no result: Measles CPE) | KCC2 secondary inconclusive | KCC2 bumet counter inactive | KCC2 secondary2 inactive | HEK293 Tl flux inactive | KCC2 retest ouab 0.016 | HEK293 Tl flux2 inactive
O=C(CNCc1cccs1)NC12CC3CC(CC(C3)C1)C2	none (no result: Measles CPE, Cl transport mod)
COc1ccc(C2C=C(c3ccccc3)Nc3nnnn32)cc1 (centres undefined)	none (no result: Cl transport mod)
Cc1sc2ncnc(OCC(=O)N3CC(=O)Nc4ccccc43)c2c1C	none (no result: Measles CPE)
CC(C)c1onc(C(=O)N2CCN(Cc3ccccc3)CC2)c1[N+](=O)[O-]	Cl transport mod -4.88 | KCC2 secondary inactive | KCC2 bumet counter inactive | KCC2 secondary2 0.0276 | HEK293 Tl flux inactive | KCC2 retest ouab 0.0155 | HEK293 Tl flux2 inactive
O=C(Cn1c(=S)[nH]c2ccccc2c1=O)N1CCc2ccccc2C1	none (no result: Measles CPE)
CCOC(=O)c1c(C)[nH]c(C)c1C(=O)CSc1nc2ccccc2n1CC	none (no result: ROMK mod)
Cc1ccc(-n2nnnc2SCC(=O)N2CCc3ccccc3C2)cc1	Cl transport mod -3.6 | KCC2 secondary inactive | KCC2 bumet counter inactive | KCC2 secondary2 inactive | HEK293 Tl flux inactive | KCC2 retest ouab 0.021 | HEK293 Tl flux2 inactive
Cc1oc(-c2ccccc2)nc1CS(=O)CC(=O)N1CCc2ccccc2C1 (centres undefined)	none (no result: Cl transport mod, ROMK mod) | KCC2 secondary inactive | KCC2 bumet counter inconclusive | KCC2 secondary2 0.024 | HEK293 Tl flux inactive | KCC2 retest ouab inconclusive | HEK293 Tl flux2 inactive
O=C(Nc1ccc(Nc2ccccc2)cc1)c1ccc(Br)o1	Cl transport mod -5.7 (no result: HSV augment, ROMK mod) | KCC2 secondary inconclusive | KCC2 bumet counter inactive | KCC2 secondary2 inactive | HEK293 Tl flux inactive | KCC2 retest ouab 0.013 | HEK293 Tl flux2 inconclusive
Cc1sc2nc(SCc3nnc(-c4cccs4)o3)n(C3CCCC3)c(=O)c2c1C	Cl transport mod 10.3 | KCC2 secondary 0.0165 | KCC2 bumet counter 0.0461 | KCC2 secondary2 inactive | HEK293 Tl flux 0.019 | KCC2 retest ouab inactive | HEK293 Tl flux2 0.014
O=C(O)CC/C(=C\c1ccccc1[N+](=O)[O-])c1nc2ccccc2s1	Cl transport mod -4.1 (no result: Measles CPE) | KCC2 secondary inactive | KCC2 bumet counter inactive | KCC2 secondary2 inconclusive | HEK293 Tl flux inactive | KCC2 retest ouab 0.012 | HEK293 Tl flux2 inactive
COc1cc(-c2ccc3oc(-c4ccsc4)c(C#CC4(O)CCCCC4)c3c2)cc(OC)c1OC	none (no result: Measles CPE, Cl transport mod, Arbovirus inh, ROMK mod)
Cc1nn(-c2ccc(F)cc2)c(Cl)c1/C=C(\CCC(=O)O)c1nc2ccccc2s1	Measles CPE 32, Cl transport mod -9.4 (no result: ROMK mod) | KCC2 secondary inconclusive | KCC2 bumet counter inconclusive | KCC2 secondary2 0.018 | HEK293 Tl flux 0.0059 | KCC2 retest ouab 0.0093 | HEK293 Tl flux2 inconclusive
COc1ccc(C)cc1NC(=O)CN(c1ccccc1F)S(C)(=O)=O	none (no result: Cl transport mod, HSV augment) | KCC2 secondary inactive | KCC2 bumet counter inactive | KCC2 secondary2 inactive | HEK293 Tl flux inactive | KCC2 retest ouab inactive | HEK293 Tl flux2 inactive
CC(C)c1onc(C(=O)NCCc2ccccc2)c1[N+](=O)[O-]	Cl transport mod -5.23 (no result: Measles CPE) | KCC2 secondary inactive | KCC2 bumet counter inactive | KCC2 secondary2 0.0246 | HEK293 Tl flux inactive | KCC2 retest ouab inconclusive | HEK293 Tl flux2 inactive
Cc1cc(C)c(S(=O)(=O)/N=C2/C=C(SCC(=O)O)C(=O)c3ccccc32)cc1C	Cl transport mod -4.2 (no result: Measles CPE) | KCC2 secondary inactive | KCC2 bumet counter 0.00699 | KCC2 secondary2 inconclusive | HEK293 Tl flux inactive | KCC2 retest ouab inactive | HEK293 Tl flux2 inactive
O=C(NC(=S)Nc1ccc(N2CCOCC2)c(Cl)c1)c1cccs1	none (no result: Measles CPE, Cl transport mod, ROMK mod) | KCC2 secondary 0.0248 | KCC2 bumet counter 0.0582 | KCC2 secondary2 inconclusive | HEK293 Tl flux 0.0166 | KCC2 retest ouab 0.0277 | HEK293 Tl flux2 0.0168
Oc1c(I)cc(Cl)c2cccnc12	Cl transport mod 77 (no result: HSV augment, ROMK mod) | KCC2 secondary inactive | KCC2 bumet counter 0.1 | KCC2 secondary2 0.067 | HEK293 Tl flux 0.11 | KCC2 retest ouab 0.11 | HEK293 Tl flux2 0.041
O=C(Nc1nc(-c2cccs2)cs1)c1ccc(Cl)s1	Cl transport mod 3.1 (no result: ROMK mod) | KCC2 secondary inactive | KCC2 bumet counter 0.015 | KCC2 secondary2 inactive | HEK293 Tl flux 0.0086 | KCC2 retest ouab inactive | HEK293 Tl flux2 inactive
CCC1(c2ccc(Cl)cc2)NC(=S)N(c2ccc(C)cc2)N1 (centres undefined)	Cl transport mod 52 | KCC2 secondary 0.041 | KCC2 bumet counter 0.096 | KCC2 secondary2 inconclusive | HEK293 Tl flux 0.083 | KCC2 retest ouab 0.074 | HEK293 Tl flux2 0.028
O=C(NN=C1CCCC1)c1sc2ccccc2c1Cl	Cl transport mod 11 (no result: Measles CPE) | KCC2 secondary inactive | KCC2 bumet counter 0.023 | KCC2 secondary2 inactive | HEK293 Tl flux 0.022 | KCC2 retest ouab inconclusive | HEK293 Tl flux2 0.019
CC(C)NC(=O)/C(C#N)=C/c1cccc(NC(=O)c2ccccc2Cl)c1	none (no result: ROMK mod)
CC(=O)c1cccc(N(C(=O)CS(=O)CC(=O)Nc2ccc(F)cc2)C(C(=O)NC2CCCCC2)c2ccc(C)o2)c1 (centres undefined)	none (no result: ROMK mod)
O=C(Nc1c(O)c2ccccc2[nH]c1=O)c1ccco1	none (no result: Measles CPE, Arbovirus inh, ROMK mod)
Cn1c(=O)c2c(nc(NCC3CCCO3)n2Cc2cccc(Br)c2)n(C)c1=O (centres undefined)	Cl transport mod -7.6 (no result: ROMK mod) | KCC2 secondary inactive | KCC2 bumet counter inactive | KCC2 secondary2 inactive | HEK293 Tl flux inactive | KCC2 retest ouab inactive | HEK293 Tl flux2 inconclusive
O=C(O)c1ccc(C2CCCCC2)cn1	Cl transport mod 8.3 | KCC2 secondary inactive | KCC2 bumet counter 0.0089 | KCC2 secondary2 inactive | HEK293 Tl flux inactive | KCC2 retest ouab inactive | HEK293 Tl flux2 inactive
O=C(NCCc1ccccc1)C(=O)NCC1CCCO1 (centres undefined)	none (no result: Cl transport mod) | KCC2 secondary inactive | KCC2 bumet counter 0.0082 | KCC2 secondary2 inactive | HEK293 Tl flux inactive | KCC2 retest ouab inactive | HEK293 Tl flux2 0.012
Cc1ccc(C(=O)OCC(=O)NCc2ccco2)cc1	none (no result: Cl transport mod)
CCOc1cc(N2CCOCC2)c(OCC)cc1NC(=O)Cc1ccc(OC)c(OC)c1	Cl transport mod -4.7 (no result: HSV augment, ROMK mod) | KCC2 secondary inactive | KCC2 bumet counter inactive | KCC2 secondary2 inactive | HEK293 Tl flux inactive | KCC2 retest ouab inactive | HEK293 Tl flux2 inactive
CC1CCN(C(=O)COC(=O)c2ccc3c(c2)OCO3)CC1	none (no result: Measles CPE)
COc1ccccc1-c1nnc(SCC(=O)Nc2nc(-c3ccccc3)cs2)n1C	Cl transport mod -4 (no result: ROMK mod) | KCC2 secondary inconclusive | KCC2 bumet counter inactive | KCC2 secondary2 inactive | HEK293 Tl flux inactive | KCC2 retest ouab 0.015 | HEK293 Tl flux2 inactive
O=C(CN(CCc1ccccc1)C(=O)Cn1nnc(-c2cccs2)n1)NCc1ccco1	Cl transport mod -4.08 (no result: ROMK mod) | KCC2 secondary inactive | KCC2 bumet counter inactive | KCC2 secondary2 0.0238 | HEK293 Tl flux inactive | KCC2 retest ouab inconclusive | HEK293 Tl flux2 inactive
CC1(C)S[C@@H]2C(C(=O)OCc3ccccc3)NC(=O)N2C1C(=O)OCc1ccccc1 (some centres undefined)	none (no result: Measles CPE, Cl transport mod, Arbovirus inh, ROMK mod)
O=C(NC(=S)Nc1ccccc1N1CCN(C(=O)c2ccccc2)CC1)c1cccs1	none (no result: Measles CPE, Arbovirus inh)
O=c1c2ccccc2[nH]c(=S)n1CCN1CCc2ccccc2C1	Cl transport mod 58 (no result: Measles CPE, Arbovirus inh, ROMK mod) | KCC2 secondary 0.018 | KCC2 bumet counter 0.13 | KCC2 secondary2 inactive | HEK293 Tl flux 0.036 | KCC2 retest ouab 0.069 | HEK293 Tl flux2 0.015
CC1CCN(c2cc(C#N)c(C#N)cc2[N+](=O)[O-])CC1	none
